# Sampled rows, rich in hits. Any-hit rate of the full collection: about 31%.
# CYP2C9 inh: blockers of cytochrome P450 2C9 activity – biochemical, luminescence, ADME assay, primary screen; actives 20% (n = 96,000); inhibition, % at 5 µM; AID 777, 2007; P11712; CYP2C9 Supersomes, luciferin-H conversion;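 active = blocking of liver enzyme CYP2C9 beyond about 50% at 5 µM, limit read from the data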
# Target sequence (P11712 whole entry, looked up): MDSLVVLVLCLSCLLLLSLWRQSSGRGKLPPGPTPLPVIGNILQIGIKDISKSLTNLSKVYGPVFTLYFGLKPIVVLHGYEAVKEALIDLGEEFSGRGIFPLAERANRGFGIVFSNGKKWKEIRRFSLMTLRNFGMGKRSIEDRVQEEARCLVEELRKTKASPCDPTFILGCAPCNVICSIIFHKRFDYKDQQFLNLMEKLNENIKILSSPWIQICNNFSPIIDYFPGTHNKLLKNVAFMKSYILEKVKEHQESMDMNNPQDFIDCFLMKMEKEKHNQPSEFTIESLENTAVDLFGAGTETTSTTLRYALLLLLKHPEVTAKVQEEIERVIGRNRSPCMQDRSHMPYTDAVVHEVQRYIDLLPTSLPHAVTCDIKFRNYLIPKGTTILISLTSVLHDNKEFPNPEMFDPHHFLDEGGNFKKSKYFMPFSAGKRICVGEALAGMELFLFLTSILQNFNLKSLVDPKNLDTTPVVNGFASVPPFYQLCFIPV
# PLAP act: PLAP enzyme activators, biochemical, luminescence, HTS. Alkaline phosphatase, placental type (Homo sapiens), P05187. actives 1.2% (n = 96,000). AID 696, 2007. activation fold at 20 µM. purified PLAP enzyme, luminescent substrate read-out; stronger effect = higher value; in the data active = activation fold above about 2
# CYP2C19 act: human CYP2C19 activators, primary screen, biochemical, luminescence | Cytochrome P450 2C19 (Homo sapiens), P33261 | recombinant CYP2C19, luciferin-H EGE luminescence; stronger effect = higher value; 0 = fully inhibited enzyme, 1 = untreated enzyme | activation factor at 5 µM | 96,000 tested, under 10 active;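 active = activation factor of at least 2 at 5 µM in the primary screen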;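 also: 0 = wells with 2.5 mM tranylcypromine and 1 = vehicle-only wells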
# CYP2C9 activ: human CYP2C9 activators, primary screen, biochemical, luminescence; Cytochrome P450 2C9 (Homo sapiens), P11712; recombinant CYP2C9, luciferin-H conversion; stronger effect = higher value; factor 1 = untreated enzyme, 0 = blocked; activation factor at 5 µM; actives 1.4% (n = 96,000);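 active = activation factor of 2 or more for CYP2C9 at a 5 µM dose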;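 also: 0 = sulfaphenazole-blocked wells and 1 = vehicle-only wells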
# CYP2C19 inh: blockers of cytochrome P450 2C19 activity – biochemical, luminescence, ADME assay, primary screen. P33261. CYP2C19 Supersomes, luciferin-H EGE luminescence, 30 min. inhibition, % at 5 µM. actives 21% (n = 96,000). AID 778, 2007;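 active = CYP2C19 inhibition above a set limit at 5 µM in the primary screen, cut at about 50% in these data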;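 also: plate controls were negative control wells for no effect and 2.5 mM tranylcypromine positive control for full effect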
# * = called active by the depositor.
SMILES,CYP2C9 inh,PLAP act,CYP2C19 act,CYP2C9 activ,CYP2C19 inh
Cc1nn(-c2ccc(F)cc2)c(C)c1NS(=O)(=O)c1ccc2ccccc2c1,3,1.1,0.5,1,50
COC(=O)c1ccccc1NC(=O)CSc1nc(O)cc(=O)n1C1CCCC1,74*,1.2,0.7,0.3,28
CCN(CC)C(=O)CSc1nc2ccc(NC(=O)CSc3nnc(COc4ccccc4C)n3C)cc2s1,46,1.2,0.5,0.5,48
O=C(OCn1nnc2ccccc2c1=O)c1cccnc1,5,1.1,0.8,0.9,17
CC(C)C(OC(=O)C1CCCO1)C(=O)NC1CCCC1 (stereo not drawn),-10,1,1.1,1.1,-7
CCSC1=C(C#N)C(c2ccc(Cl)cc2)C2=C(CCCC2=O)N1 (stereo not drawn),94*,0.8,0.1,0.1,94*
O=C(C(Cc1ccc(Cl)cc1)NS(=O)(=O)c1ccccc1)N1CC[C@@]2(O)CCCC[C@H]2C1 (stereo partly drawn),88*,1.2,0.3,0.1,70*
Cc1cc(C)n(C(=O)c2ccc(S(=O)(=O)NCC3CCCO3)cc2)n1 (stereo not drawn),58*,1.2,0.7,0.4,33
Cc1ccc(-n2ncc3c(NCc4ccccn4)ncnc32)c(C)c1,31,2*,0.8,0.7,19
COc1nc2ccccc2c(=O)n1OCC(C)C,19,0.9,0.2,0.8,82*
Nc1c(S(=O)(=O)c2ccccc2)c2nc3ccccc3nc2n1Cc1ccco1,36,0.9,0.8,0.6,18
CCC(=O)c1ccc(O)c(CC=C(C)C)c1,64*,1.2,0.4,0.4,58*
CSc1nc2ccccc2n1CC(=O)Nc1cc(C(F)(F)F)ccc1N1CCOCC1,97*,1.6,0.1,0,87*
COc1ccc(Br)cc1C1CC(=O)N2CN(C)CSC2=C1C#N (stereo not drawn),88*,1.2,0.4,0.1,60*
CCn1c(N2CCN(C(=S)NCCc3ccccc3)CC2)nc2ccccc21,37,0.9,0.4,0.6,56*
O=C(c1cncc(Br)c1)N1CCc2ccccc2C1,41,1.1,0.1,0.6,86*
O=C(NCCCn1ccnc1)c1cc(-c2ccc(Cl)cc2)nc2ccccc12,98*,1.2,0.1,0,90*
Cc1cc(NC(=O)CCC(=O)N(c2ccccc2)C2(C(=O)NC3CCCCC3)CCCC2)no1,24,1.7,0.9,0.8,14
CC(=O)Nc1ccc(NC(=O)CSc2nccn2Cc2ccccc2)cc1,12,1.1,0.8,0.9,17
Cc1c(NC(=O)/C(C#N)=C/C2CC=CCC2)c(=O)n(-c2ccccc2)n1C (stereo not drawn),-1,1.3,1.1,1,-12
COc1cc(C2/C(=C(\O)c3cc(C)ccc3C)C(=O)C(=O)N2CCN(C)C)ccc1O (stereo not drawn),-3,1.4,0.8,1,16
COc1cc(C=O)ccc1OCCOCCOc1ccccc1Cl,28,1,0.7,0.7,28
COc1ccccc1N1CCN(CCc2n[nH]c(=S)n2-c2ccccc2)CC1,-20,1.6,1.2,1.2,-21
CC(C)CCn1c(=O)c2ccccc2n2c(COC(=O)c3ccc(S(=O)(=O)N(C)C)cc3)nnc12,1,1,1,1,4
Cc1nc2nc(C)c(CCC(=O)NCCC3=CCCCC3)c(C)n2n1,2,1,1,1,1
O=C(c1ccccc1F)N1CCc2ccccc21,-250,1,0.4,3.5*,62*
COc1ccc(N=Cc2ccc[nH]2)cc1,-7,0.9,1,1.1,-3
COc1ccccc1C(=O)Nc1cc2cc(Cl)ccc2oc1=O,-61,0.9,0.9,1.6,7
CC(c1nnnn1C(C)(C)C)N(Cc1cccnc1)Cc1ccccc1Cl (stereo not drawn),57*,1.6,0,0.4,99*
